Assay outcomes as filed in PubChem BioAssay.
Most compounds without a hit are left out; they make up all but 1.5% or so of the library.
GALK inhibitor: qHTS Assay for Inhibitors of Human Galactokinase (GALK); P51570; Purified GALK, Kinase-Glo residual ATP luminescence; Potency, µM (titrated, usually from 57.5 µM), without a hit: top-dose activity change, negative = inhibition, most hits filed as inhibitors; 270,000 compounds, 0.007% hits; further: potency means the concentration at half of the fitted maximal effect
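Galactose (100 uM) and ATP (35 uM) were turned over by 5 nM GALK for 1 h at RT. Kinase-Glo Plus then converted the remaining ATP into a luminescent signal.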
rTrxR1 inhibitor: qHTS Assay for Inhibitors of Mammalian Selenoprotein Thioredoxin Reductase 1 (TrxR1): qHTS; Thioredoxin reductase 1, cytoplasmic (Rattus norvegicus), O89049; recombinant rTrxR1, NADPH fluorescence consumption, selenite substrate; Potency, µM (top dose mostly 114 µM), for inactives: at the highest dose activity change, negative = inhibition, actives largely listed as inhibitors; 390,000 compounds, 1% hits; AID 588453, 2011; further: potency means the concentration at half of the fitted maximal effect; nearly all actives have a fitted effect of over 65% in size
Target sequence (O89049 whole entry, looked up): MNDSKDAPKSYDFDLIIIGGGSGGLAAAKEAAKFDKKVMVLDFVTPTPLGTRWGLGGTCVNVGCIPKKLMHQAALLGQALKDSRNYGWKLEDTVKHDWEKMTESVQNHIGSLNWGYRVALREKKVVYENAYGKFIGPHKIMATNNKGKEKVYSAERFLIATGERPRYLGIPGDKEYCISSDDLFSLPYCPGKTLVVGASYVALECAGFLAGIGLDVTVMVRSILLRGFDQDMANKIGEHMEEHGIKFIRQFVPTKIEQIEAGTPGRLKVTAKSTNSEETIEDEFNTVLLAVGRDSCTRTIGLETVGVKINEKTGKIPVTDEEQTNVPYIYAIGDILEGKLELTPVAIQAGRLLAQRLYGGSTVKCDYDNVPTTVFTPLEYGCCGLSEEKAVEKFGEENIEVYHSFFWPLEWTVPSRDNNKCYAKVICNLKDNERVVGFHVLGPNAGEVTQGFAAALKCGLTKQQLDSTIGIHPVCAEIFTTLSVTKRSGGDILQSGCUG
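Rat TrxR1 (90 nM in the dispensed reagent) was pre-reduced with 400 uM NADPH for 5 min at room temperature, then incubated with compound for 15 min. After 400 uM selenite was added, NADPH fluorescence (Ex 340/Em 450 nm) was followed for 8 min.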
TrxR1 substrate: qHTS Assay for Substrates of Mammalian Selenoprotein Thioredoxin Reductase 1 (TrxR1): qHTS; 390,000 compounds, 0.01% hits; Thioredoxin reductase 1, cytoplasmic (Rattus norvegicus), O89049; purified TrxR1 substrate turnover, NADPH consumption readout; Potency, µM (titrated, usually from 114 µM), for inactives: at the top dose activity change, negative = substrate turnover; AID 588456, 2011; further: potency means the concentration at half of the fitted maximal effect; nearly all actives have a fitted effect of over 50% in size
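Rat TrxR1, dispensed at 90 nM, was prereduced with 400 uM NADPH (final) for 5 min at ~22 deg C, then incubated with compound 15 min before 400 uM selenite. A first-read NADPH fluorescence drop versus no-compound background flagged substrates.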
Eya2 inh: qHTS Assay for Inhibitors of the Phosphatase Activity of Eya2; 330,000 compounds, 0.006% hits; Potency, µM (titrated, usually from 76.9 µM), for inactives: at the highest dose activity, negative = inhibition, hits mostly inhibitors; recombinant Eya2, OMFP fluorescence dephosphorylation (OMFP is methylfluorescein phosphate); Protein phosphatase EYA2 (Homo sapiens), O00167; further: potency means the concentration at half of the fitted maximal effect
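Eya2 (0.2 uM) preincubated 10 min at ambient with compound, then OMFP substrate added at 50 uM; 10 min reaction in 50 mM HEPES pH 7.5, 50 mM NaCl, 5 uM MgCl2, 0.05% BSA, 1 mM DTT. Fluorescence read at Ex 485/Em 525 nm.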
CtBP-E1A inh: qHTS Assay for Inhibitors of the CtBP/E1A Interaction | CtBP / adenovirus E1A interaction (AlphaScreen) | AlphaScreen GST-E1A/His-CtBP binding, 1536-well; hits give low values | 340,000 compounds, 0.49% hits | AID 651724, 2012 | activity change, % (test concentration not listed); in the data active means activity change below about -65%; inconclusive means mostly about -30% to -63%
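Steps: dispense buffer (Tris pH 8.0, NaCl 300 mM, TCEP 1 mM, BSA, Tween 20); add 5X protein mix (GST-E1A, His-CtBP, 125 nM each); pin 23 nL compound; 2 h at 37 °C, dark; add 5X beads (50 ug/mL); 1 h; read.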
Six1-Eya2 inh: qHTS Assay for Inhibitors of the Six1/Eya2 Interaction. Homeobox protein SIX1 (Homo sapiens) + Protein phosphatase EYA2 (Homo sapiens), …. AlphaScreen GST-Six1/His-Eya2 binding, biochemical; hits give low values. activity change, % (concentration not given with the values). 360,000 compounds, 0.56% hits. AID 651725, 2012; in the data active means activity change below about -65%; inconclusive means mostly about -30% to -63%
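AlphaScreen with GST-Six1 and His-Eya2 (5X mix: 250 nM and 500 nM), glutathione donor and nickel acceptor beads; buffer 50 mM Tris pH 8.0, 300 mM NaCl, 1 mM TCEP; 1 h at 37 C in the dark.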
* = called active by the depositor; ? = inconclusive; · = not tested or not shown; ! = not confirmed by another sample; [ ] = another dose, or the depositor's remark. Unless noted, the call rests on the fitted dose curve; in most records, active means well fitted curve in the direction sought with a large enough effect; inconclusive means small, poorly fitted or top-dose-only effect, or another doubt; inactive means no such curve, though single readings can be large; an effect the other way counts as inactive or inconclusive. On the % scale 0 is the no-effect control and ±100 the full control effect.

SMILES	GALK inhibitor	rTrxR1 inhibitor	TrxR1 substrate	Eya2 inh	CtBP-E1A inh	Six1-Eya2 inh
Cc1ccnc2c1ccc1ccccc12	-2%	11%	0%	0%	2	1
O=C(Nc1ccc(N2CCCCC2)cc1)C(Cl)c1ccccc1 (stereo not given)	3%	-7%	-6%	9%	?	-19
O=S(=O)(c1ccc(F)cc1F)N1CCN(c2nc(-c3cccs3)nc3ccccc23)CC1	·	24%	17%	·	·	·
CN(C)c1ccc(NC2=C(Cl)C(=O)c3ccccc3C2=O)cc1	·	2.8µM*	4%	-15%	-20	?
CN1CCN(c2ccccc2NC(=O)c2cc3c(s2)-c2ccccc2OC3)CC1	·	-3%	-9%	-15%	-79*	-1
NC(COCc1ccccc1)c1csc(Nc2cc(NCCCO)ncn2)n1 (stereo not given)	·	·	·	·	-86*	-86*
O=C(CSc1nc2ccc([N+](=O)[O-])cc2[nH]1)c1ccc2ccccc2c1	-3%	-4%	8%[57.1 µM]	1%	-9	-7
O=C(/C=C/c1cccc([N+](=O)[O-])c1)Nc1cccc(NC(=O)c2ccco2)c1	-2%	-17%	-15%	-7%	-27	-11
CC(=O)CC[N+](C)(C)C	·	2.2µM*	-2%	·	-3	8
CCCCCCCCCCCCCCCC[n+]1ccc(C)c2ccccc21	·	?	1%	·	·	·
c1ccc(-c2cn(C[C@H]3CC[C@@H]([C@@H]4CC[C@H](Cn5cc(-c6ccccn6)nn5)O4)O3)nn2)nc1	·	20%[57.1 µM]	8%[57.1 µM]	-6%	-81*	-87*
O=C(/C=C/c1ccc([N+](=O)[O-])cc1)OCC(=O)N1CCCC1	·	3%[57.1 µM]	6%[57.1 µM]	5%	-68*	1
CC1=C(CC(=O)O)c2cc(F)ccc2/C1=C/c1ccc(S(C)=O)cc1 (stereo not given)	2%	35µM*	-4%	-21%	-1	11
CC(C)Oc1ccc(C(=O)CCN2CCCCC2)cc1	-2%	?	4%	-3%	-4	2
O=c1[nH]c(Sc2ccc([N+](=O)[O-])cc2[N+](=O)[O-])nc2ccccc12	·	3.2µM*	-5%	·	·	3
O=C(N/N=C/c1ccccc1O)c1ccc2c(c1)OCO2	·	9%	0%	15%	-78*	?
CCOC(=O)c1c(NC(C)=O)sc2c1CCC(C=O)=C2Sc1ccccc1	1%	1.3µM*	6%	37%	2	-9
O=C(N/N=C/c1c(O)ccc2ccccc12)c1[nH]ncc1Br	0%	9%	-2%[57.1 µM]	-6%	-90*	-85*
COc1ccc(CNC(=O)C(=O)NCC(c2ccco2)S(=O)(=O)c2ccc(Cl)cc2)cc1 (stereo not given)	·	5%[57.1 µM]	7%[57.1 µM]	·	·	·
CC(C1SC(=S)NC1=O)C1SC(=S)NC1=O (stereo not given)	·	·	·	·	-73*	-83*
CCN(C(=O)Cn1ncc2c1-c1cc(C)ccc1OC2)c1cc(Cl)ccc1OC	·	-11%	-9%	·	·	·
COCCOC(=O)c1c(-c2ccccc2)c(-c2ccccc2)nn(C)c1=O	·	18%	19%	·	·	·
CC[N+](C)(C)c1ccc(/C=C/c2ccncc2)cc1	·	-29%	-30%	·	·	·
Cc1ccc(S(=O)(=O)Cc2ccc(C(=O)N3CCc4ccccc4C3)o2)cc1	-1%	71µM*	-7%	20%	-1	-10
COc1cc(/C=N/NC(=O)CCC(=O)NCc2ccccc2)cc(OC)c1OC	2%	11%	2%	1%	-66*	-12
SMILES	GALK inhibitor	rTrxR1 inhibitor	TrxR1 substrate	Eya2 inh	CtBP-E1A inh	Six1-Eya2 inh
CN1C(=O)c2cccc3c(S(=O)(=O)Nc4cccc(C(=O)O)c4)ccc1c23	·	19%	-2%	·	·	·
COc1ccc(F)c(Cn2cnc3c(cnn3C(C)(C)C)c2=O)c1Cl	·	12%	5%	·	·	·
CCOC(=O)COc1ccc(Br)cc1/C=C\c1[nH]c(=O)[nH]c(=O)c1[N+](=O)[O-]	-7%	45µM*	-9%	-2%	?	-28
CCOC(=O)c1c(C)oc2c1c(C(c1cccnc1)N1CCCCC1)c(O)c1ccccc12 (stereo not given)	1%	7.1µM*	2%	-10%	2	1
COc1cc(C(=O)NC(c2ccc(Cl)cc2)c2cc(Cl)c3cccnc3c2O)cc(OC)c1OC (stereo not given)	·	27%[57.1 µM]	2%[57.1 µM]	·	·	·
CCCN(CCC)C1CC(=O)N(Cc2ccccc2)C1=O (stereo not given)	4%	20µM*	7%	-9%	5	1
O=C(CSc1ccc(-c2ccccc2)nn1)NC1CCCCC1	5%	-17%	-10%	5%	-10	-4
CC1CCCCC1NC(=O)NC(=O)CCl (stereo not given)	1%	40µM*	5%	-1%	-13	10
O=C(Nc1ccccc1O)c1cc(S(=O)(=O)N2CCOCC2)c(Cl)cc1Cl	6%	27%	13%	-11%	?	-21
CCOC(=O)c1ccccc1OCc1cc(C2Nc3ccccc3C(=O)N2c2cccc3ccccc23)ccc1OC (stereo not given)	·	24%	37%	·	·	·
O=C1ON=C(c2ccc(Cl)c([N+](=O)[O-])c2)/C1=C/c1cccc([N+](=O)[O-])c1O	·	14%	3%	-4%	0	3
COc1cc2c(NC3CCN(C(C)C)CC3)nc(N3CCCN(C)CC3)nc2cc1OCCCN1CCCC1	·	?	44%	·	·	·
CC(C)CN(CCCNC(=O)CN1C(=O)COc2ccc(S(=O)(=O)N3CCCC3)cc21)CC(C)C	1%	-8%	-8%	-17%	-1	6
